# Screens: PubChem, NMMLSC
# RPL19A-GFP yeast: yeast TOR pathway RPL19A-GFP modulation | hit rate 0.3% among 330,000 | S. cerevisiae RPL19A-GFP strain, flow cytometry, 3 h; active compounds read low | percent response vs DMSO, % at 10 µM | AID 2025;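 active = percent response vs DMSO below 50%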;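 also: median channel GFP fluorescence of the barcoded RPL19A-GFP strain; ratio of sample median GFP to plate DMSO average so 100% = DMSO; lower means less RPL19A-GFP as with rapamycin TOR inhibition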
# AGP1-GFP MLPCN: yeast TOR pathway AGP1-GFP modulation. S. cerevisiae AGP1-GFP multiplex flow cytometry, 3 h; GFP as percent of DMSO wells. GFP response vs DMSO, % at 10 µM. hit rate 0.02% among 320,000. AID 2066;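 active = GFP response relative to DMSO above a set limit, near screen average plus 3 SD, cut at about 150% in these data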;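 also: median GFP channel fluorescence of the gated AGP1 strain per well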
# LAP4 TOR yeast: yeast TOR pathway LAP4-GFP modulation | AID 2023 | hit rate 0.34% among 320,000 | GFP response vs DMSO, % at 10 µM | S. cerevisiae LAP4-GFP multiplex, flow cytometry GFP, 3 h; median GFP as percent of DMSO wells;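 active = GFP response vs DMSO above a set limit, about the screen mean plus 3 SD, cut at about 150% in these data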
# MEP2-GFP yeast: alters MEP2-GFP fluorescence in TOR pathway yeast screen. S. cerevisiae MEP2-GFP strain, flow cytometry GFP, 3 h; 100% = DMSO control level. GFP response vs DMSO, % at 10 µM. hit rate 0.51% among 330,000;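 active = GFP response versus DMSO above a set limit, roughly screen mean plus 3 SD, cut at about 180% in these data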;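 also: median GFP fluorescence of the barcode-gated MEP2-GFP cells per well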
# Pemphigus Ab inh: blocks pemphigus antibody binding to human desmoglein-3 | P32926 | DSG3-coupled beads, scFv-anti-DSG3-GFP binding, flow cytometry; active compounds read low | binding (percent of control), % at 10 µM | hit rate 0.48% among 310,000 | AID 588358;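 active = binding more than 3 SD below its plate's average and above zero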;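 also: hits lower antibody fragment binding to DSG3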
# Target sequence (P32926 whole entry, looked up, the tested form may be a part): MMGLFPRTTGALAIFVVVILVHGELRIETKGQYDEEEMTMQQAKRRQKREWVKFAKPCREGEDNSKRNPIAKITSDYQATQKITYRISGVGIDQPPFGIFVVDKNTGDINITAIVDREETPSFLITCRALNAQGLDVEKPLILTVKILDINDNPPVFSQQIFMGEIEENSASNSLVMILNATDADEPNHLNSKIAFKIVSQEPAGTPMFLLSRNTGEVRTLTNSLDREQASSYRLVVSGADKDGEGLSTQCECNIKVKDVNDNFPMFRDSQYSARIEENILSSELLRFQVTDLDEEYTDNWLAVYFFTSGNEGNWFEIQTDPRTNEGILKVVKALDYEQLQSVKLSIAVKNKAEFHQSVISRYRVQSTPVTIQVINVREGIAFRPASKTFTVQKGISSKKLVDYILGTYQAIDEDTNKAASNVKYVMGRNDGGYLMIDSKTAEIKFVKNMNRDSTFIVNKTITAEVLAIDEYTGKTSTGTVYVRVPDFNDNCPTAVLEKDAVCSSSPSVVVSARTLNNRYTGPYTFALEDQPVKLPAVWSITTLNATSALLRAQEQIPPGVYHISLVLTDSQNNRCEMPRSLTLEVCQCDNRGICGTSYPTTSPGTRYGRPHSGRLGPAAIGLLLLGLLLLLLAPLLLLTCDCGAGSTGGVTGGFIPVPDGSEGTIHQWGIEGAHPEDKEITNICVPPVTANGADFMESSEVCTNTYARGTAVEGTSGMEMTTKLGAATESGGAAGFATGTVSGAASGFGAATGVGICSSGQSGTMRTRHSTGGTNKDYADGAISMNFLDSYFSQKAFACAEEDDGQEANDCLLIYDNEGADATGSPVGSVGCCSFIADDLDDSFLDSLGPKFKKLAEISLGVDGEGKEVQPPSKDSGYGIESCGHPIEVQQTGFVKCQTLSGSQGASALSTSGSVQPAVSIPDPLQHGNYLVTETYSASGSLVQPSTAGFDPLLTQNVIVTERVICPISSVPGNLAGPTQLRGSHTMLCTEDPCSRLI
# CIT2 TOR yeast: yeast TOR pathway CIT2-GFP modulation. S. cerevisiae CIT2-GFP strain, flow cytometry, 3 h; 100 means same as DMSO wells. GFP response vs DMSO, % at 10 µM. hit rate 0.065% among 320,000;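 active = GFP response relative to DMSO above a set limit, near the screen mean plus 3 SD, cut at about 150% in these data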;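 also: ratio of well median GFP fluorescence to mean of DMSO wells on the plate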
# LAP4 cherry2: reconfirmed LAP4-GFP TOR pathway modulator in yeast; hit rate 20% among 590; GFP response vs DMSO, % at 10 µM; AID 2621; shares compounds with LAP4 TOR yeast; S. cerevisiae LAP4-GFP strain, flow cytometry GFP, 3 h;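 active = GFP signal as percent of the solvent control above about 150%, meaning raised reporter expression, limit read from the data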;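 also: ratio of well median GFP fluorescence to plate DMSO mean so 100% = DMSO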
# MEP2-GFP pick2: yeast MEP2-GFP modulation, second cherry pick; shares compounds with LAP4 TOR yeast; S. cerevisiae MEP2-GFP strain, flow cytometry GFP, 3 h; GFP response vs DMSO, % at 10 µM; hit rate 10% among 590; AID 2622;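 active = GFP signal above 150% of the solvent control wells, that is a rise of more than half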;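 also: median channel GFP fluorescence of all gated yeast cells per well; ratio of median GFP to plate DMSO average so 100% = DMSO level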
# RPL19A-GFP pick2: yeast RPL19A-GFP TOR reporter modulation, second cherry pick | hit rate 3% among 590 | GFP response vs DMSO, % at 10 µM | AID 2623 | S. cerevisiae RPL19A-GFP strain, flow cytometry GFP, 3 h; active compounds read low; 100% means same as DMSO wells | shares compounds with LAP4 TOR yeast;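 active = under 65% GFP response relative to DMSO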;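 also: median GFP channel fluorescence per well over the all cells gate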
# CIT2-GFP pick2: reconfirmed modulator of CIT2-GFP TOR reporter in yeast. shares compounds with LAP4 TOR yeast. S. cerevisiae CIT2-GFP strain, flow cytometry GFP, 3 h; DMSO control wells read 100%. hit rate 8% among 590. GFP response vs DMSO, % at 10 µM;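 active = GFP response vs DMSO above about 150%, limit read from the data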;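 also: median green fluorescence per well over all gated yeast cells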
# AGP1 GFP CP2: second confirmation of modulators of TOR reporter AGP1-GFP in yeast | shares compounds with LAP4 TOR yeast | S. cerevisiae AGP1-GFP strain, flow cytometry GFP, 3 h | percent response vs DMSO, % at 10 µM | 590 tested, under 10 active | AID 2643;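 active = over 150 percent of DMSO response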;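 also: median GFP channel fluorescence over all cells without mother daughter split; sample median GFP divided by mean DMSO control so 100% equals DMSO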
# Yeast autofluor: counter-screen for compound autofluorescence in yeast s288c cells; fluorescence change (kMESF span) at 33 µM; shares compounds with LAP4 TOR yeast; AID 2757; 610 tested, under 10 active; S. cerevisiae s288c, 520 nm autofluorescence, flow cytometry, 3 h; active compounds read high; zero means same as solvent-only cells;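 active = fluorescence span over the dose series, or activity score, above about 33, limit read from the data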
# s288c autofl DR: TOR screen hit shows autofluorescence in yeast s288c. shares compounds with LAP4 TOR yeast. S. cerevisiae s288c parental, compound autofluorescence, flow cytometry, 3 h. fluorescence change (span) at 33 µM. 110 tested, under 10 active. AID 488829;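 active = fluorescence change span, or the activity score built from it, above 25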
# TORC1 bypass gr: stops wildtype yeast growth while TORC1 bypass cells still grow. shares compounds with LAP4 TOR yeast. S. cerevisiae BY4741 spot growth rating, 48-72 h; active compounds read low. 120 tested, under 10 active. growth rating (0-3) at 30 µM. AID 504456;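 active = growth rating at most 1 for wild type yeast while the TORC1 bypass strain still grows fully, rated 3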
# * hit, by the source's call; / = no result given. Shown are actives, neighbours in structure and some others; about 1.2% of the full set was active somewhere.
SMILES,RPL19A-GFP yeast,AGP1-GFP MLPCN,LAP4 TOR yeast,MEP2-GFP yeast,Pemphigus Ab inh,CIT2 TOR yeast,Yeast autofluor,others
Cc1cccc(C)c1OCc1cn(CC(=O)c2ccc(O)cc2)nn1,/,/,/,/,101.3,/,/,
O=C(c1cc2ccccc2o1)N1CCN(c2ncccn2)CC1,97.5,92.2,89.1,101.5,112.4,97.6,/,
COc1ccc(CNC(=O)C[C@H]2C(=O)N(C3CCCCC3)C[C@@H]2Cc2ccccc2)cc1,98.6,87.4,126.9,94.2,107.3,95.7,/,
O=C(COc1ccc(S(=O)(=O)N2CCOCC2)cc1)Nc1cccc([N+](=O)[O-])c1,102.0,102.5,94.1,95.0,110.5,103.6,/,
O=C1C=CC(=O)N1c1ccc(O)cc1,90.3,93.7,184.7*,85.3,93.1,92.1,3.02,
O=C(NN(C(=O)c1ccccc1)c1cccs1)c1ccccc1,/,/,/,/,118.2,/,/,
CC(=O)Oc1ccc(/C=c2\sc3ncnn3c2=O)cc1,101.5,84.9,152.9*,91.3,107.0,98.8,0.5,
Cc1ccc(S(=O)(=O)CCc2nnc(NC(=O)C3CCCCC3)s2)cc1,93.6,102.8,95.8,94.7,103.3,100.7,/,
CCCc1cc(=O)oc2cc(C)cc(OCC(=O)NC3CC3)c12,51.3,16.2,89.9,142.3,99.2,105.6,0.1,LAP4 cherry2=98.2;MEP2-GFP pick2=99.6;RPL19A-GFP pick2=98.9;CIT2-GFP pick2=104.3;AGP1 GFP CP2=98.5
O=C(CCc1ccccc1)N[C@@H]1c2ccccc2CC[C@H]1OCc1ccccc1,/,/,/,/,107.4,/,/,
CN1C(=O)CC(=O)N(C)c2cc(S(=O)(=O)N(C)Cc3ccccc3)ccc21,103.9,109.8,113.6,111.1,/,108.5,/,
COc1ccc(NC(=O)C2CC(c3ccc(Cl)cc3)=NO2)cc1OC (configuration not stated),99.3,98.7,97.1,100.7,90.0,99.6,/,
CCOC(=O)c1ccc(NC(=O)Nc2ncc(Cl)cc2Cl)cc1,62.7,62.1,79.5,89.3,/,81.0,/,LAP4 cherry2=97.2;MEP2-GFP pick2=111.8;RPL19A-GFP pick2=65.1;CIT2-GFP pick2=100.1;AGP1 GFP CP2=66.3
COc1ccc2c(c1)S/C(=C\C(=O)c1ccncc1)N2C,56.4,56.4,106.3,103.0,97.9,67.7,0.81,LAP4 cherry2=97.2;MEP2-GFP pick2=113.5;RPL19A-GFP pick2=61.6*;CIT2-GFP pick2=100.1;AGP1 GFP CP2=67.1
COC(=O)Nc1ccc(S(=O)(=O)N2CCN(C)CC2)cc1,102.1,108.3,99.5,109.7,94.3,103.7,/,
CC1=C(C)/C(=N\OS(=O)(=O)c2ccccc2)C=CC1=O,82.5,74.5,254.8*,88.6,76.1,91.5,0.31,
CCOc1ccc(C(=O)NCC(=O)N2CCCC2)cc1,106.4,103.8,115.4,114.9,/,102.3,/,
O=C1NC(=NCc2ccccc2)NC1(c1ccccc1)c1ccccc1,/,/,/,/,116.0,/,/,
O=C(c1ccccc1)N1CCN(CC(O)COc2ccc(Br)cc2)CC1 (configuration not stated),110.6,103.8,95.9,108.3,118.5,109.0,/,
CCN(CC)C(=O)c1ccc(NS(=O)(=O)c2ccc3[nH]c(=O)[nH]c3c2)cc1,112.2,96.9,92.9,107.0,/,99.9,/,
COc1ccc(N/N=C(\C#N)C(N)=O)cc1,92.0,110.2,165.3*,123.3,90.4,147.5,7.85,
O=C(O)c1ccccc1NS(=O)(=O)c1cccc(C(F)(F)F)c1,101.9,106.4,97.7,100.4,100.3,100.6,/,
COc1ccc(CCNC2=C(Cl)C(=O)N(CCc3ccc(OC)c(OC)c3)C2=O)cc1OC,93.4,94.5,89.2,96.0,81.7,88.4,0.1,
O=C(CSc1ncccn1)NNC(=O)c1ccccc1,115.8,96.6,87.6,108.5,109.3,107.9,/,
CSc1nnc2c3cc(F)ccc3n(C)c2n1,63.6,66.8,87.2,101.8,140.1,79.4,0.51,LAP4 cherry2=99.0;MEP2-GFP pick2=98.2;RPL19A-GFP pick2=56.9*;CIT2-GFP pick2=96.1;AGP1 GFP CP2=61.5;s288c autofl DR=0.22;TORC1 bypass gr=3
SMILES,RPL19A-GFP yeast,AGP1-GFP MLPCN,LAP4 TOR yeast,MEP2-GFP yeast,Pemphigus Ab inh,CIT2 TOR yeast,Yeast autofluor,others
O=[N+]([O-])c1ccc(O)c2ncccc12,96.9,106.2,312.6*,105.4,104.9,82.1,1.3,LAP4 cherry2=274.6*;MEP2-GFP pick2=158.9*;RPL19A-GFP pick2=100.2;CIT2-GFP pick2=119.6;AGP1 GFP CP2=129.4;s288c autofl DR=0.73;TORC1 bypass gr=3
O=C(O)c1ccccc1NS(=O)(=O)c1ccc(NN=Cc2ccccc2F)c([N+](=O)[O-])c1,92.5,92.5,98.8,88.0,/,90.2,/,
Cc1ccc2c(c1)N(CCCC(=O)Nc1cccc(C(F)(F)F)c1)C(=O)CO2,60.2,14.8,86.4,111.2,104.9,97.7,/,LAP4 cherry2=102.2;MEP2-GFP pick2=110.0;RPL19A-GFP pick2=98.7;CIT2-GFP pick2=100.1;AGP1 GFP CP2=97.8
CCOc1cccc2sc(N(CCN(C)C)C(=O)/C=C/c3cccs3)nc12,105.9,102.6,98.9,100.5,100.2,108.9,/,
O=C1C=C(Nc2ccc(Cl)cc2)C(=O)N1c1ccc(Cl)cc1,101.2,96.1,97.9,99.6,101.6,100.9,0.2,LAP4 cherry2=96.2;MEP2-GFP pick2=96.1;RPL19A-GFP pick2=98.7;CIT2-GFP pick2=104.3;AGP1 GFP CP2=97.2
COc1ccc(N(CC(=O)NCc2ccco2)S(=O)(=O)c2ccc(C)cc2)cc1OC,100.9,104.5,95.5,104.9,111.1,106.9,/,
COc1cccc(Cn2nnc(C(=O)Nc3ccc(C)cc3)c2N)c1,94.1,98.3,98.3,90.0,101.5,97.7,/,
Oc1c(I)cc(Cl)c2cccnc12,85.4,81.4,286.0*,111.6,91.8,78.4,2.12,LAP4 cherry2=226.0*;MEP2-GFP pick2=216.3*;RPL19A-GFP pick2=76.9;CIT2-GFP pick2=176.4*;AGP1 GFP CP2=106.1;s288c autofl DR=2.93;TORC1 bypass gr=0
O=[N+]([O-])c1cc(Cl)c2cccnc2c1O,100.9,126.7,201.6*,119.5,100.7,102.0,0.31,s288c autofl DR=0.57;TORC1 bypass gr=3
